Source: PubChem BioAssay
A selection: hits, their analogues and other compounds. The true share with any hit is near 2.9%.
KDM5B inhibitor – Primary screen for KDM5B Histone Demethylases FDH-coupled qHTS | KDM5B demethylase, FDH-coupled NADH fluorescence (FDH is formaldehyde dehydrogenase) | AID 1347165, 2019 | Lysine-specific demethylase 5B (Homo sapiens), Q9UGL1 | Potency, µM (highest dose often 57.7 µM), most hits filed as inhibitors | actives 2.6% (n = 220,000); note: potency is the fitted concentration of half-maximal effect; 0% is about no effect; nearly all actives have a fitted effect of over 70% in size
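KDM5BΔAP (200 nM final) in 50 mM HEPES pH 7.5, 0.01% Tween-20 was preincubated 10 min at RT with compound over a concentration range. Substrate mix (H3K4me3 12.5 µM, α-KG 25 µM, Fe²⁺, ascorbate, NAD⁺, FDH) was added, and NADH fluorescence change over 30 min gave dose-response curves.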
IP6K1 inh – Primary qHTS assay for small molecule inhibitors of Inositol hexaphosphate kinase 1 (IP6K1). Inositol hexakisphosphate kinase 1 (Homo sapiens), Q92551. actives 0.81% (n = 140,000). IP6K1 kinase, ADP-Glo luminescence, 2 h; stronger effect = lower value. activity change, % (series mostly up to about 58 µM); in the data active = activity change below about -25%; note: % is set by controls: 0 for no effect and ±100 for the full control effect
Target sequence (Q92551 whole entry, looked up): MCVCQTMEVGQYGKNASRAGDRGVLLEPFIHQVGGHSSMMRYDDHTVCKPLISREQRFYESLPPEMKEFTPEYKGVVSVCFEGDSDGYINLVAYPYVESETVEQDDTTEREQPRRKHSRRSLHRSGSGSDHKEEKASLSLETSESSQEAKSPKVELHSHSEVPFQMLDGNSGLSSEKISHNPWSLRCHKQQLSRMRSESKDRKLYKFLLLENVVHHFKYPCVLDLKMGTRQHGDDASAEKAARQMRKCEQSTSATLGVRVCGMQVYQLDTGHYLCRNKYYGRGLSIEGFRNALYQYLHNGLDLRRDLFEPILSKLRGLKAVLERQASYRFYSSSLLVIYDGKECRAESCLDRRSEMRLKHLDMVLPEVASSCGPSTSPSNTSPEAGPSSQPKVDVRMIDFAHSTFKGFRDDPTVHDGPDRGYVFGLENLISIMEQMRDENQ
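ADP-Glo luminescence measures ADP made by human IP6K1 during a 2 h RT reaction with ATP/IP6 (mix at 1.3 mM/130 uM); top library doses 57.5 and 19.1 uM final.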
SNCA expr inh – Primary qHTS assay for inhibitors of alpha-synuclein gene (SNCA) expression | HEK-293 SNCA-luciferase knock-in, luminescence, 24 h | Potency, µM (doses to about 57.2 µM), inactives show at the highest dose activity change, negative = inhibition, hits mostly inhibitors | actives 0.17% (n = 140,000);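 note: potency is the fitted concentration of half-maximal effect; plate controls were DMSO cells for no effect and cell-free wells for full effect; nearly all actives have a fitted effect of over 45% in size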
HEK293 viab – GF-AFC viability counterscreen for inhibitors of alpha-synuclein gene (SNCA) expression; HEK-293-SNCA-luc viability, GF-AFC fluorescence, 24 h; Potency, µM (titrated, usually from 57.1 µM), for the others: at the highest dose activity change, negative = cytotoxicity, most hits filed as cytotoxic; actives 0.12% (n = 150,000);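 note: potency is the fitted concentration of half-maximal effect; 0% = DMSO-treated cells and -100% = medium-only wells without cells; nearly all actives have a fitted effect of over 30% in size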
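HEK-293-SNCA-luc cells (1500/well) plated 24 h, then exposed 24 h to a dilution series; GF-AFC added 30 min at 37C, fluorescence 405/540 nm; normalised to medium-only and DMSO wells, Hill fit.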
IP6K1 conf – Confirmatory qHTS assay for small molecule inhibitors of Inositol hexaphosphate kinase 1 (IP6K1) | shares compounds with IP6K1 inh | actives 13% (n = 1,200) | AID 1645852, 2021 | Potency, µM (highest dose often 49 µM), without a hit: top-dose activity change, negative = inhibition, most hits filed as inhibitors | recombinant IP6K1 kinase, ADP-Glo luminescence, 2 h; note: potency is the fitted concentration of half-maximal effect; % is set by controls: 0 for no effect and ±100 for the full control effect; nearly all actives have a fitted effect of over 65% in size
* marks the source's active call; other numbers are inactive results; i = inactive; ? = inconclusive; . = no result shown; ! = a repeat was not active; [ ] = dose if it differs, or a comment. Unless noted, calls come from the whole dose curve; as a rule, active = well fitted curve in the direction sought with a large enough effect; inconclusive = small, poorly fitted or top-dose-only effect, or another doubt; inactive = no such curve, though single readings can be large; an effect the other way counts as inactive or inconclusive.

SMILES | KDM5B inhibitor | IP6K1 inh | SNCA expr inh | HEK293 viab | IP6K1 conf
CC(=O)N1CC2(Cc3ccccc3N(C(C)=O)C2)C1 | i | -7 | -7%[87.6 µM] | -3%[87.6 µM] | .
COCC(=O)NC1CCN(Cc2nnnn2-c2ccccc2)CC1 | i | . | . | . | .
O=C(c1ccn[nH]1)N1CC=C(c2cnc3cnc(-c4ccccc4)cn23)CC1 | ? | -12 | 3%[87.6 µM] | -3%[87.6 µM] | .
O=C(NC1CCN(c2cc(-c3ccccc3)[nH]n2)CC1)c1ccc2ccccc2n1 | i | 24 | -14% | -25% | .
C#C[C@]1(O)CC[C@H]2[C@@H]3CCc4cc(OC)ccc4[C@H]3CC[C@@]21C | . | -27* | 31%[25.6 µM] | -20%[23.9 µM] | ?
Cc1noc(C)c1[S+](=O)([O-])NC1CCCN(c2ccc3nnc(C)n3n2)C1 (centres undefined) | . | -5 | . | . | .
Cc1ccc(NC(=O)c2cc(S(=O)(=O)NC3CCCCCC3)ccc2F)cc1F | i | -27* | ? | ? | -6%
COC(=O)c1ccc2nc(C[C@@H]3C[C@@H](C(C)C)[C@H](CN(C)C)C=C3C)[nH]c2c1 | i | 4 | 23%[87.6 µM] | -1%[87.6 µM] | .
O=C(NCc1ccc(Cl)cc1)c1noc(-c2ccc3c(c2)OCO3)n1 | ? | -3 | 52% | -3% | .
Cc1ccc(C(=O)Oc2cc(-c3ccc4c(c3)OCO4)cc(=O)c3c(C)oc(C)c23)cc1 | ? | -54* | ? | ? | ?
CCN(CCCNC(=O)c1cc(Nc2ccc(OC)cc2OC)nc2ccccc12)c1cccc(C)c1 | ? | -36* | 3% | -4% | -2%
O=C1CCN(CC(O)C(F)(F)F)c2ccc(F)cc2CN1Cc1ccccc1 (centres undefined) | . | -15 | . | . | .
O=c1n(-c2ccc(F)cc2F)nc2n1CCN([S+](=O)([O-])c1cccc(C(F)(F)F)c1)C2 | i | -3 | 1% | -2% | .
COc1ccc(N(CC(=O)NCc2ccc(C)cc2)S(=O)(=O)c2c(C)[nH]c(=O)[nH]c2=O)cc1 | i | -25* | 91% | 21% | -12%
O=C(Nc1cnc(N2CCC(N3CCCCC3)CC2)c(C(=O)O)c1)c1ccc(Br)cc1 | ? | -34* | -7% | 5% | ?
CNC(=O)c1cc(C2CC2)nc2onc(C3CCN(C(=O)Cc4ccc(F)cc4)CC3)c12 | . | 0 | . | . | .
O=C(c1ccc(S(=O)(=O)N2CCCC2)cc1)N1CCN(c2cccc(Cl)c2)CC1 | i | . | . | . | .
CCN1CCN(Cc2ccc(NC(=O)c3ccc(C)c(Oc4ncnc5[nH]c(C)cc45)c3)cc2C(F)(F)F)CC1 | . | 8 | . | ? | .
COc1ccc(Nc2cc(C(=O)NCc3ccccc3)c3ccccc3n2)cc1 | i | -44* | -5% | -1% | -10%
Cn1cnc2c(F)c(Nc3ccc(Br)cc3Cl)c(C(=O)NOCCO)cc21 | . | 15 | 13% | 12% | -13%
COc1ccc(S(=O)(=O)N2C[C@@H]3C[C@H](C2)c2ccc(NS(=O)(=O)c4cccc(F)c4)c(=O)n2C3)cc1 | i | -9 | 5% | -10% | .
COc1cccc(NC(=O)c2ccnc(-c3nnc4ccc(N(C)C)nn34)c2)c1 | ? | -4 | 14%[87.6 µM] | -13%[87.6 µM] | .
COc1cccc(NC(=O)c2cnc(SCC(=O)N3CCCc4ccccc43)n(C)c2=O)c1 | i | -27* | 9% | -3% | -3%
NC(=O)C1(C(=O)NCc2nc(-c3cccc(F)c3)c(-c3ccccn3)[nH]2)CC1 | i | -6 | -14% | 1% | .
O=Nc1c(-c2c(O)[nH]c3cc(Br)ccc23)[nH]c2ccccc12 | . | . | -5% | 25µM*! | 3.7µM*
SMILES | KDM5B inhibitor | IP6K1 inh | SNCA expr inh | HEK293 viab | IP6K1 conf
COc1cccc(N2CCN(S(=O)(=O)c3ccc(-c4cnc(C5CC5)o4)cc3)CC2)c1 | i | -35* | 25% | 2% | ?
CC(C)C(=O)c1cc2c(cc1NC(=O)c1ccccc1F)OCCO2 | ? | -28* | -10% | 13% | -17%
CCC(O)C(=O)N1CCc2onc(-c3ccc(-c4ccccc4)cc3)c2C1 (centres undefined) | i | -47* | 45% | ? | ?
O=C(c1ccccc1)N1CCCN(c2ccnc3ccnn23)CC1 | . | -26* | 2%[87.6 µM] | 12%[87.6 µM] | 13%
O=[S+]([O-])(NC1CCCN(c2ccc3nnc(C4CC4)n3n2)C1)c1cccc(C(F)(F)F)c1 (centres undefined) | . | 11 | . | . | .
Cc1ccc2c(=O)cc(C(=O)Nc3ccc(S(=O)(=O)N4CCCCC4)cc3)oc2c1C | i | 20 | -17% | 12% | .
Cc1nn(-c2ccccc2)c2c1C(C)N(C1CN(C(=O)Cc3ccc(F)cc3)C1)C2=O (centres undefined) | . | 10 | . | . | .
Cc1ccccc1NC(=O)CCn1nc(-c2ccccc2)c2ccccc2c1=O | i | -25* | -6% | -15% | -10%
Cc1nc(C)n(CCNS(=O)(=O)c2ccccc2)n1 | i | . | . | . | .
COc1ccc(-c2nc3c(c(SCC(=O)Nc4cccc(O)c4)n2)Cc2c(CO)cnc(C)c2O3)cc1 | ? | -29* | -8% | -22% | -3%
Cc1ccc(CS(=O)(=O)c2ncc(Cl)c(C(=O)Nc3nc4ccc(F)cc4s3)n2)cc1 | ? | -28* | ? | 9% | -15%
CSc1nc(C)c(CCC(=O)NC(C)c2ccc(F)cc2)c(C)n1 (centres undefined) | i | . | . | . | .
COCc1cc(CNc2nccc(-c3ccccn3)n2)[nH]n1 | ? | -20 | 16% | 2% | .
O=C(NC1CCCCCC1)c1cc(-c2ccc(Cl)cc2Cl)c2nncn2n1 | . | 9 | -7% | -18%[12.5 µM] | .
Cc1cc(SCc2sc(-c3ccc(C(F)(F)F)cc3)nc2C)ccc1OCC(=O)O | . | -29* | 34% | 4% | 10µM*
CCN(CC)C(=O)c1sc2c(c1C)c(=O)n(Cc1ccccc1)c(=O)n2CC(=O)Nc1ccc(OC)cc1 | i | 28 | -6% | -6% | .
Cc1nnc2ccc(N3CCC(NC(=O)C4CCCC4)CC3)nn12 | . | -5 | . | . | .
CC1CCC(NC(=O)C23CC4CC(CC(Cl)(C4)C2)C3)CC1 (centres undefined) | i | . | . | . | .
CCCCCOc1ccc(C(C2C(=O)CC(c3ccccc3)CC2=O)C2C(=O)CC(c3ccccc3)CC2=O)cc1 (centres undefined) | i | . | . | . | .
O=C(NCC1CC1)c1ccc2nnc(Cc3ccco3)n2c1 | . | -27*! | 16%[87.6 µM] | -10%[87.6 µM] | ?
c1ccc(-c2ccccc2CN[C@@H]2C[C@@H]3CO[C@H](c4ccccc4)C[C@@H]3C2)cc1 | . | 3 | . | . | .
